# Several values for one entry are separate records, joined by “and”; a condition that tells them apart may be missing. Identical values can stand only once. The whole screen tested about 370,000 compounds, of which about 6,800 (1.8%) were called active. For the sample, actives were picked, then their nearest neighbours and some compounds at random. A number with no mark means an inactive call.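 How the source made its calls: active means activation above a cutoff set at the mean of all screened compounds plus 3 SD (cut at about 10% in these data); inactive means the rest.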
# System: Nuclear hormone receptor DAF-12 (Heterodera glycines), GAL4 fusion
# Experiment: H. glycines DAF-12 receptor agonists, primary screen, cell-based, luminescence, HEK293, GAL4 fusion, UAS-luciferase (AID 687014);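 further: 0% = DMSO wells and 100% = sodium butyrate wells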
# Conditions: HEK293 GAL4-hgDAF12 UAS-luciferase reporter, agonist luminescence; at 6.8 µM; stronger effect = higher value; normalized to butyrate control
row,Structure (SMILES),activation
1,CC1CCN(c2ccc(C(=O)O)cc2NS(=O)(=O)c2ccc(Br)s2)CC1,-3.43%
2,NC1=NN(c2cccc(C(=O)O)c2)C(=O)C1,0.87%
3,Cc1ccoc1C(=O)Nc1cccc(Oc2ccccc2)c1,11.7% (active)
4,Cc1ccc(-n2ncc3c(=O)n(-c4ccc(C)c(C)c4)c(-c4ccco4)nc32)cc1,3.84%
5,CCOC(=O)c1cc2c(nc1NC(=S)Nc1ccccc1)CC(C)(CC)OC2 (centres undefined),-0.06%
6,O=C(O)Cc1csc(-c2cccc(Oc3ccccc3)c2)n1,2.98% and 2.42%
7,CCCCNc1ccc(C(=O)Nc2cccc(C)n2)cc1[N+](=O)[O-],1.4%
8,COc1cccc(CNC(=O)C2CCCN(c3nc4ccccc4o3)C2)c1OC (centres undefined),1.01%
9,O=C(Nc1cccc(O)c1)c1ccc(C(=O)c2ccccc2)o1,15.9% (active)
10,c1ccc2[nH]c(-c3nc4ccccc4[nH]3)nc2c1,11.8% (active)
11,O=C(NC(CC(=O)N1CCN(c2ccccc2)CC1)c1ccccc1)c1ccccc1Cl (centres undefined),-0.02%
12,COc1cccc2cc(/C(C)=N/NC(=O)c3ccco3)oc12,4.73%
13,O=C(Nn1c(SCc2ccc([N+](=O)[O-])cc2)nc2ccccc2c1=O)c1ccc(F)cc1,16.4% (active)
14,CC(C)CC(=O)N/C(N)=N/c1nc2ccccc2s1,9.05%
15,NS(=O)(=O)c1ccc2nc(NC(=O)C3=COCCO3)sc2c1,12.8% (active)
16,COC(=O)c1ccc(NC(=S)NN2CCOCC2)cc1,10.6% (active)
17,O=[N+]([O-])c1cc2ccccc2nc1-c1ccccc1,4.98%
18,CCC(C(=O)NC(C)(C)C)n1c(-c2ccccc2)nc2ccccc21 (centres undefined),0.22%
19,Cc1cccc(Nc2nc(-c3ccccc3)cs2)n1,18.8% (active)
20,O=C(Nc1ccn(Cc2ccccc2)n1)c1n[nH]c([N+](=O)[O-])c1Cl,16.8% (active)
21,Nc1nonc1-n1nnc(C(=O)N/N=C/c2ccc(Cl)cc2)c1-c1ccc2c(c1)OCO2,-0.85%
22,CCOC(=O)C(=O)N(Cc1ccccc1)c1ccccc1C(=O)Nc1cc(OC)ccc1OC,-2.17%
23,COc1ccc(C(C)(NC(C)=O)c2nc(-c3ccc(S(C)(=O)=O)cc3)cs2)cc1 (centres undefined),-0.04%

row,Structure (SMILES),activation
1,CC(C)C[C@H](NC(=O)CC1CCCC1)C(=O)N1CCC[C@H]1C(=O)NCc1ccccc1,-4.65%
2,Cc1cc(NC(=O)CSCC(=O)NC(C)c2ccccc2)no1 (centres undefined),2.82%
3,CC(C)NC(=S)N1CCN(S(C)(=O)=O)CC1,2.81%
4,C/C(=N\Nc1ccc(S(N)(=O)=O)cc1[N+](=O)[O-])c1cccs1,-0.57%
5,CC(C)c1ccc(/C=C2\NC(=O)NC2=O)cc1,1.14%
6,CCOC(=O)[C@]12CCCCC/C=C\1N(Cc1ccc(OC)cc1)C(=O)[C@H]2CC(=O)N1CCOCC1,4.14%
7,Cc1cccc(NC(=S)NC(=O)c2ccc(Br)o2)c1,15.4% (active)
8,O=C(Nc1nnc(-c2ccc(Cl)cc2)o1)c1ccccc1Br,3.84%
9,Cn1ncc(Br)c1C(=O)NC1CCCC1,2.19%
10,CN(C(=O)CSc1nc(C2CC2)nc2ccccc12)c1nc(-c2ccccc2)cs1,0.14%
11,Cc1cc2nc3c(=O)[nH]c(=O)nc-3n(C[C@H](O)[C@H](O)[C@H](O)CO)c2cc1C,-2.63%
12,Cc1ccc(S(=O)(=O)N(NC2=NS(=O)(=O)c3ccccc32)C(=O)c2ccccc2)cc1,0.43%
13,COC(=O)c1ccc(N2CCOCC2)c(NC(=O)c2ccc3c(c2)OCCO3)c1,0.79%
14,O=C(c1cc(C2CCCCN2S(=O)(=O)c2ccccc2)on1)N1CCOCC1 (centres undefined),1.09%
15,CCC(CO)Nc1cccc2c1S(=O)(=O)N(Cc1cn(Cc3ccccc3C(F)(F)F)nn1)Cc1ccccc1O2 (centres undefined),0.2%
16,Cc1ccc(-c2csc(NCCc3nc4cc(Cl)c(Cl)cc4n3CCOCCO)n2)cc1,0.43%
17,O=C(Nc1ccc(-c2nnc(-c3ccccc3)o2)cc1)C1CCCO1 (centres undefined),13.7% (active)
18,Cc1cc(F)ccc1N1CCC(N2CCN(C)C(CCO)C2)CC1 (centres undefined),1.51%
19,CN(Cc1c(F)cccc1Cl)C(=O)CNC(=O)c1ccc2c(c1)OCO2,7.57%
20,CCCCCCCCN1C(=O)[C@@H](CC(=O)N2CCN(C(=O)OCC)CC2)C[C@@]2(C(=O)OC)C1=C[C@H](C1CCCC1)O[C@@H]2C,-1.38%
21,COc1ccc2nc(N3CCN(C(=O)c4ccc([N+](=O)[O-])o4)CC3)sc2c1,-2.68%
22,CC(C)C(=O)NCc1cc(-c2ccc(Cl)cc2)no1,-0.54%
23,C=CC1=CCN(S(=O)(=O)C(C)(C)C)[C@@H]1CCO,1.1%

row,Structure (SMILES),activation
1,CCCCCn1nnnc1-c1nc2cc3ccccc3cc2[nH]c1=O,0.65%
2,Cc1cc(Br)ccc1NC(=S)NC1CCCC1,1.25%
3,Cc1cc(C)c(C#N)c(SCC(=O)NN2CC(=O)N(c3ccccc3F)CC2=O)n1,-2.6%
4,Oc1cccc2ccc(/C=C/c3ccc(Br)s3)nc12,20.9% (active)
5,COc1ccnc(NC(=S)N2CCN(c3ncc(C(F)(F)F)cc3Cl)CC2)c1,2.05%
6,CN1OC[C@@H]2CN[C@H](c3ccc(-c4ccccc4)cc3)C[C@@H]21,10.5% (active)
7,Cc1ccc(C)c(-n2nnnc2SCC(=O)c2c(N)n(C)c(=O)n(C)c2=O)c1,-2.28%
8,CC(=O)c1ccc(NC(=O)c2cc(-c3cccs3)on2)cc1,1.57%
9,CS(=O)(=O)N1CCc2cc(C(=O)Nc3ccccc3)ccc21,2.16%
10,CCc1ccccc1OCC(=O)Nc1nnc(C2CC2)s1,-2.07%
11,O=C(CN1CCCc2ccccc21)NCc1ccc(F)cc1,1.21%
12,O=C(CNC(=O)c1ccccc1F)OCC(=O)c1c[nH]c2ccccc12,1.04%
13,C[C@@H]1CN([C@@H](C)CO)C(=O)c2c(c3ccccc3n2C)-c2ccccc2CO[C@H]1CN(C)C(=O)C1CC1,0.34%
14,CCC(=O)NC(=Nc1nc2ccccc2s1)NC(=O)CC,12.5% (active)
15,CCCNC(=O)c1c(Cl)cnn1-c1ccc(C)cc1,14.5% (active)
16,O=C(O)C1C2C=CC(O2)C1C(=O)Nc1ccccn1 (centres undefined),0.96%
17,CC(=O)c1sc(N/N=C/c2ccc(C(C)C)cc2)nc1C,14.4% (active)
18,C/C(=N\OC(=O)c1ccccc1)c1c(C)nc2cc(C)ccn12,1.13%
19,O=C(CSc1nc2ccccc2s1)NN=Cc1ccc(O)cc1O,-1.39%
20,O=C(CCCCCN1C(=O)C2C3C=CC(C3)C2C1=O)Nc1ccccc1 (centres undefined),8.92%
21,O=C(NC(=S)NC1CCCCC1)c1ccc(Cl)cc1,14.2% (active)
22,O=C(NCCc1ccc(C(F)(F)F)cc1)c1ccc2c(c1)OCO2,0.07%
23,CN1CCN(CCNC(=O)Nc2ccccc2[N+](=O)[O-])CC1,0.56%

row,Structure (SMILES),activation
1,CC(=O)Nc1ccc(S(=O)(=O)NC2Cc3ccccc3C2)cc1,-1.12%
2,Cc1ccc(NNC(=O)c2cccs2)cc1Cl,1.51%
3,CCCCCN1CCCCC(NC(=O)C(C)CCC)C1=O (centres undefined),2.68%
4,COc1cccc(N(CC(=O)NC2CCCC2)C(=O)Cn2nnc(-c3ccc(C)o3)n2)c1,0.01%
5,CCOC(=O)CNC(=O)CSc1ncccc1-c1nc2ccccc2[nH]1,-0.67%
6,COC(=O)N1Cc2ccnnc2CC1c1ccccc1Br (centres undefined),0.66%
7,CCN(CC)C(=O)CC[C@@H]1CC[C@]2(CCCN(S(=O)(=O)C3CCCCC3)C2)O1,0.45%
8,C=CCN1C(=O)[C@H](CC(=O)NCCCN2CCCC2=O)[C@@]2(C(=O)OCC)CCCC=C12,-1.4%
9,O=S(=O)(Nc1ccccc1Cl)c1cccc2nsnc12,-1.42%
10,CCc1ccccc1NC(=O)CSc1nnc(-c2cccs2)o1,2.52%
11,Clc1ccccc1-c1cc(COc2ccc3ccccc3c2)no1,0%
12,CSCCNC(=O)c1ccc2nc(Cc3ccccc3F)oc2c1,10.5% (active)
13,CC(Sc1nc2cc(Cl)ccc2s1)C(=O)Nc1ccc2c(c1)OCO2 (centres undefined),7.08%
14,CCc1ccc2oc(-c3ccc(N)cc3)nc2c1,15.5% (active)
15,O=C(C(=O)N1CCC(CNC(=O)c2cccnc2Cl)CC1)c1cccs1,1.44%
16,Cc1ccc(C(=O)N(Cc2ccccn2)CC2CCCO2)cc1 (centres undefined),-3.33%
17,CC(C)(C)c1ccc(S(=O)(=O)NCC2CCN(C(=O)C(=O)c3cc4ccccc4o3)CC2)cc1,-2.12%
18,CC(C)C[C@@H](NC(=O)[C@H]1CCCN1C(=O)Cc1ccccc1)C(N)=O,1.33%
19,O=C(NN1C(=O)C2C3C=CC(C4CC34)C2C1=O)c1ccc(Cl)cc1 (centres undefined),0.35%
20,COc1ccccc1NC(=O)C(C)OC(=O)c1ccc(-n2cnnn2)cc1 (centres undefined),-3.02%

# — PubChem BioAssay AID687014 (The Scripps Research Institute Molecular Screening Center, 2013)
